The target of test [1] is Estrogen receptor (Homo sapiens) (UniProt P03372). Put plainly: OT_ER_ERaERa_1440: Odyssey Thera (OT) 24-hour HEK293T Protein-Complementation Assay for Estrogen Receptor-alpha/-alpha Homodimer (AID 2283349).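 Note: hits raise fluorescence above DMSO for agonists and antagonists alike.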 Put shortly: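 Stably transfected HEK293T; ERα LBD homodimer PCA. 24 h dosing, fluorescence intensity read, gain-of-signal vs DMSO.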
The target is the same in test [2]. Put plainly: OT_ER_ERaERa_0480: Odyssey Thera (OT) 8-hour HEK293T Protein-Complementation Assay for Estrogen Receptor-alpha/-alpha Homodimer (AID 2283351).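 Note: rise in fluorescence from reassembled reporter fragments on ERα LBD homodimer in nucleus or whole cell.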 Put shortly:
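Read-out: fluorescence intensity rise relative to DMSO, nuclear for agonists, nuclear plus cytoplasmic for antagonists. Construct is the ERα LBD (aa 310-547) homodimer fragment-complementation pair, stably expressed in HEK293T; exposure 8 h.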

In test [3] the target is T1, Estrogen receptor (Homo sapiens) + Estrogen receptor beta (Homo sapiens) (UniProt P03372+Q92731). Put plainly: OT_ER_ERaERb_0480: Odyssey Thera (OT) 8-hour HEK293T Protein-Complementation Assay for Estrogen Receptor-alpha/-beta Heterodimer (AID 2283352). In a few lines: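 Increase in mean fluorescence intensity, measured by laser scanning plate cytometry, reported ER-alpha/ER-beta LBD complementation in HEK293T cells after 8 h chemical exposure. DMSO served as baseline; basal signal is low, punctate and cytoplasmic.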
T1 sequence (P03372 whole entry, looked up, the tested form may be a part): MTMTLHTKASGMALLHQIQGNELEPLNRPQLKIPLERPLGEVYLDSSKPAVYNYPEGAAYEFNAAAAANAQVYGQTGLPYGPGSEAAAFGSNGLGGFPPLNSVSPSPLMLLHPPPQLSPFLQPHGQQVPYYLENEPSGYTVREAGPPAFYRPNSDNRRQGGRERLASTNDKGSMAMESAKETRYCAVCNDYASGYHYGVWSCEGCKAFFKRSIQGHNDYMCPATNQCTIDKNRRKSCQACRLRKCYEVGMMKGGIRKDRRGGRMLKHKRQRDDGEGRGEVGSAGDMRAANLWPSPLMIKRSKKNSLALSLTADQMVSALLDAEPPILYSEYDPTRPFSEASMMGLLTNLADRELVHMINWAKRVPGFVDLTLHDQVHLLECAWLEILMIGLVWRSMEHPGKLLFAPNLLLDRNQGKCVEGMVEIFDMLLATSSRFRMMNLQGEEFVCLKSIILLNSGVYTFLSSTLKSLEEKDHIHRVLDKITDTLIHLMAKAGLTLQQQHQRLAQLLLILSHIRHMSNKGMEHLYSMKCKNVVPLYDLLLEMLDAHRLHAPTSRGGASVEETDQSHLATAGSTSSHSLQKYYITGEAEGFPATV
T1 sequence (Q92731 whole entry, looked up, the tested form may be a part): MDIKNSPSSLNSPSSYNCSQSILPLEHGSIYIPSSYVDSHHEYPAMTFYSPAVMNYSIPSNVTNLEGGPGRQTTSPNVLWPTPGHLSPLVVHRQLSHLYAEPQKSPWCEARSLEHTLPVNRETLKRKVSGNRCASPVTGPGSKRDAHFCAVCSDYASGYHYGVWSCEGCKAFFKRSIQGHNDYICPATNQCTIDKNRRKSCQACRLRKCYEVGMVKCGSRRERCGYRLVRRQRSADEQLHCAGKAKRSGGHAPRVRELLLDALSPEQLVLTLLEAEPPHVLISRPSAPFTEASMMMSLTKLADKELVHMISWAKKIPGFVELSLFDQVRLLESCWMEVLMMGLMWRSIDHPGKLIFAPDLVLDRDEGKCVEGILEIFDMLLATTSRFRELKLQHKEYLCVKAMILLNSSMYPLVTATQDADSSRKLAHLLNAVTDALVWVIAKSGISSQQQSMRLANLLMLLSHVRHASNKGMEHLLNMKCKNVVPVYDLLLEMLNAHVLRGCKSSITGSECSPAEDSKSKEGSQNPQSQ

Test [4] addresses Androgen Receptor/SRC-1 Co-activator, AR (gene 367) (UniProt P10275). Put plainly: OT_AR_ARSRC1_0960: Odyssey Thera (OT) 16-hour HEK293T Protein-Complementation Assay for Androgen Receptor/SRC-1 Co-activator (AID 2283353).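 Note: actives raise the signal above DMSO so potency reflects increased AR and SRC-1 complex.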 In a few lines: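 Readout: 488 nm nuclear-to-cytoplasmic fluorescence ratio from imaging of at least 400 cells per image, 16 h post-dose. Reporter is Venus YFP complementation between AR and SRC-1 fusions, stably expressed in HEK293T; activity scored upward relative to DMSO.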

For test [5] the target is unchanged. Put plainly: OT_AR_ARSRC1_0480: Odyssey Thera (OT) 8-hour HEK293T Protein-Complementation Assay for Androgen Receptor/SRC-1 Co-activator (AID 2283354).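 Note: hits raise the complementation signal above DMSO so AC50 marks enhancers.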 In a few lines:
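After 8 h dosing, stably expressing HEK293T cells with split-Venus AR/SRC-1 fusions were imaged (488, 635nm). The 488nm N/C ratio per image gave the endpoint, analysed in the positive direction against DMSO.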

The target of test [6] is T1, Estrogen receptor (Homo sapiens) + Estrogen receptor beta (Homo sapiens). Put plainly: OT_ER_ERaERb_1440: Odyssey Thera (OT) 24-hour HEK293T Protein-Complementation Assay for Estrogen Receptor-alpha/-beta Homodimer (AID 2283356).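 Note: heteromer of ER alpha and ER beta binding domains; hits raise reporter fluorescence and both agonists and antagonists give an increase.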 Put shortly: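 Heterodimerisation of ERα (aa 310-547) and ERβ (aa 263-489) ligand binding domains was tracked as fluorescence gain in stably transfected HEK293T cells following 24 h dosing, normalised to DMSO controls.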

Test [7] deals with Estrogen receptor beta (Homo sapiens) (UniProt Q92731). Put plainly: OT_ER_ERbERb_0480: Odyssey Thera (OT) 8-hour HEK293T Protein-Complementation Assay for Estrogen Receptor-beta/-beta Homodimer (AID 2283357).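 Note: active means signal gain over DMSO baseline.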 Put shortly: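 Fluorescence gain from complemented reporter fragments on ER-beta LBD homodimer in HEK293T was quantified against DMSO controls after 8 h treatment, fixation in 4% formaldehyde and Draq5 staining.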
Estrogen receptor beta (Homo sapiens), sequence (Q92731 whole entry, looked up, the tested form may be a part): as above

In test [8] the test system is guinea pig Dopamine Transporter (DAT), gene 100714898. Put plainly: NVS_TR_gDAT: NovaScreen (NVS) Transporter Assay for guinea pig Dopamine Transporter (DAT) (AID 2283369).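 Note: active compounds lower bound radioligand signal relative to DMSO.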 In a few lines:
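Test chemicals were incubated 2 h with guinea pig striatal membranes and a radioligand; bound label was separated by filtration and counted. Screening ran at 25 uM, followed by concentration-response testing to a 50 uM maximum.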

The target in test [9] is Glucocorticoid receptor (Homo sapiens) (UniProt P04150). Put plainly: NVS_NR_hGR: NovaScreen (NVS) Nuclear Receptor Binding Assay for human Glucocorticoid Receptor (GR) (AID 2283363).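 For AC50: activity is loss of specific radioligand binding signal relative to DMSO.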 Put shortly: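 Single-readout cell-free binding: radioligand plus extracted receptor, 16-hour dosing, filter radiodetection; 25 uM duplicate primary, concentration series secondary.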
Glucocorticoid receptor (Homo sapiens), sequence (P04150 whole entry, looked up): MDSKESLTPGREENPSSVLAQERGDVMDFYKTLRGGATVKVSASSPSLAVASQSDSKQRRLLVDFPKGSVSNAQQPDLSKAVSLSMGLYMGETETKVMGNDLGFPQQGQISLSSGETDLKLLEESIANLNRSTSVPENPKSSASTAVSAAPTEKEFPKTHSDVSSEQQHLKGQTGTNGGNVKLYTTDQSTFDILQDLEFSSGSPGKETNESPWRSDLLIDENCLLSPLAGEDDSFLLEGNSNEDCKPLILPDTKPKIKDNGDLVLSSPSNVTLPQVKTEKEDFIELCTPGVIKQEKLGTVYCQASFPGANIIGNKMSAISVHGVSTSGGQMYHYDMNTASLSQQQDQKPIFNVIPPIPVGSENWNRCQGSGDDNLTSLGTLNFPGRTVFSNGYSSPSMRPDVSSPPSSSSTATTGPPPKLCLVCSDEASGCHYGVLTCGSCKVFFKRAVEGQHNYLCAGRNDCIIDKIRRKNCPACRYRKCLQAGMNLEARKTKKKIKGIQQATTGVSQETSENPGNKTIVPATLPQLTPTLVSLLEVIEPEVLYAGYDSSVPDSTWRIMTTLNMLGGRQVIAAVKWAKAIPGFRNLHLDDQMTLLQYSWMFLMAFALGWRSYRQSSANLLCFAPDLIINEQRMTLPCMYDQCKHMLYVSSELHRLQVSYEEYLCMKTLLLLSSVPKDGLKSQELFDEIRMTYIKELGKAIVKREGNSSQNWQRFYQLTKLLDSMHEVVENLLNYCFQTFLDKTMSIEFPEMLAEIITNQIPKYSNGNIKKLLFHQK
Test [10] concerns the target human Dopamine Transporter (DAT), SLC6A3 (gene 6531) (UniProt Q01959). Put plainly: NVS_TR_hDAT: NovaScreen (NVS) Transporter Assay for human Dopamine Transporter (DAT) (AID 2283374).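 Note: activity means loss of bound radioligand signal relative to DMSO.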 In a few lines:
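Extracted human SLC6A3 protein incubated 1 h with radioligand and test chemical; bound fraction separated on filters and counted. Single 25 uM duplicate screen preceded concentration-response follow-up; positive and negative controls on every plate.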

The target of test [11] is guinea pig Sigma Receptor, Non-selective Binding, SIGMAR1 (gene 100135589) (UniProt Q60492). Put plainly: NVS_OR_gSIGMA_NonSelective: NovaScreen (NVS) Nuclear Receptor Binding Assay for guinea pig Sigma Receptor, Non-selective Binding (AID 2283367). In a few lines: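 Test chemicals were screened in duplicate at 25 uM, then in concentration series if active, against radioligand binding to guinea pig brain membranes; filtration and scintillation counting at 1 h measured remaining bound ligand.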
guinea pig Sigma Receptor, Non-selective Binding, SIGMAR1 (gene 100135589), sequence (Q60492 whole entry, looked up): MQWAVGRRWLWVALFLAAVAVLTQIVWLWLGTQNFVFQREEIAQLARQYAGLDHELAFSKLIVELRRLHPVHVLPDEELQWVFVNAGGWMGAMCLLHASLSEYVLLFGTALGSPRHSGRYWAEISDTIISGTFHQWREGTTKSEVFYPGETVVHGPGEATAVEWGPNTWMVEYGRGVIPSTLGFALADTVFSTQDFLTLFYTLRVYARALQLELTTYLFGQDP

The target of test [12] is human Peroxisome Proliferator-activated Receptor alpha (PPARa), PPARA (gene 5465) (UniProt Q07869). Put plainly: NVS_NR_hPPARa: NovaScreen (NVS) Nuclear Receptor Binding Assay for human Peroxisome Proliferator-activated Receptor alpha (PPARa) (AID 2283359).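 Note: activity means loss of TR-FRET signal versus DMSO baseline.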 In a few lines: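 One-hour incubation, cell-free extracted protein, TR-FRET binding readout; signal loss vs DMSO scored. Screen: 25 uM duplicates, confirmatory dose series for actives.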
human Peroxisome Proliferator-activated Receptor alpha (PPARa), PPARA (gene 5465), sequence (Q07869 whole entry, looked up): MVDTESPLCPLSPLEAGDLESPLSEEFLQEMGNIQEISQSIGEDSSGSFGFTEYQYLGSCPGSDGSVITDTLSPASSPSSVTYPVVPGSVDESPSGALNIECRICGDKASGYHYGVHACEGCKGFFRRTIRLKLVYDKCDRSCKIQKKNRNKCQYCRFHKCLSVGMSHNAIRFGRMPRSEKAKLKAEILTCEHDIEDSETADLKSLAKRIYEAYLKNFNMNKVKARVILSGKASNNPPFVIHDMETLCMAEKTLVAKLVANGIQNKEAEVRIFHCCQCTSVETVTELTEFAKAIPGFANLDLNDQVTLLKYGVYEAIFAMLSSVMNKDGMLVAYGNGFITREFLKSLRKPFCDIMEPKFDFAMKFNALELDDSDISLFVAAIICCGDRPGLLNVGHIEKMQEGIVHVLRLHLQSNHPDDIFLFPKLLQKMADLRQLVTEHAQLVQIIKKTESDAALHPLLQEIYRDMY

Test [13] concerns the target PGR (gene 5241) (UniProt P06401). Put plainly: NVS_NR_hPR: NovaScreen (NVS) Nuclear Receptor Binding Assay for human Progestron Receptor (PR) (AID 2283360).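 Note: active means loss of bound radioligand signal versus DMSO baseline.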 In a few lines: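 Cell-free radioligand binding using receptor protein extracted from T47D cells, read by scintillation counting 18 hours after dosing. Loss of signal relative to DMSO baseline indicates displacement; primary screen single concentration 25 uM in duplicate, actives followed in concentration series.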

Test [14] has as its target rat Serotonin Transporter (SERT), Slc6a4 (gene 25553) (UniProt P31652). Put plainly: NVS_TR_rSERT: NovaScreen (NVS) Transporter Assay for rat Serotonin Transporter (SERT) (AID 2283375). Put shortly:
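Steps: rat forebrain membranes dosed with chemical (25 uM duplicate primary; concentration series for actives); 1 h incubation; labelled ligand bound, filtered, counted by scintillation. Activity scored as signal loss vs DMSO.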

Test [15] deals with Retinoic acid receptor alpha (Homo sapiens) (UniProt P10276). Put plainly: NVS_NR_hRARa_Agonist: NovaScreen (NVS) Nuclear Receptor Binding Assay for human Retinoic Acid Alpha Receptor Agonism (RAR) (AID 2283361). Put shortly:
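Compounds screened at 25 uM, duplicate, then in concentration series if active. Detection: TR-FRET gain of signal versus DMSO after 2 h with cell-free extracted RARα.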

The target is the same in test [16]. Put plainly: NVS_NR_hRAR_Antagonist: NovaScreen (NVS) Nuclear Receptor Binding Assay for human Retinoic Acid Alpha Receptor Antagonism (RAR) (AID 2283358). In a few lines:
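Chemicals were first tested in duplicate at 25 uM, then actives in concentration series, in a cell-free TR-FRET antagonist binding format. Measurements were taken 2 hours after dosing and loss of signal was evaluated against DMSO controls.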

SMILES strings stand for the structures. Records with an inconclusive call do not appear. Some compounds were tested as several samples or in several runs, with calls that do not always agree. The source made the active and inactive calls. Rule for the calls: active = hit-call score of the fitted dose curve at least 0.9, where 1 is the maximum; inconclusive = response in the unintended direction; inactive = score below 0.9.

Estrogen receptor (Homo sapiens), sequence (P03372 whole entry, looked up, the tested form may be a part): as the sequence (P03372 whole entry, looked up, the tested form may be a part) above
Androgen Receptor/SRC-1 Co-activator, AR (gene 367), sequence (P10275 whole entry, looked up, the tested form may be a part): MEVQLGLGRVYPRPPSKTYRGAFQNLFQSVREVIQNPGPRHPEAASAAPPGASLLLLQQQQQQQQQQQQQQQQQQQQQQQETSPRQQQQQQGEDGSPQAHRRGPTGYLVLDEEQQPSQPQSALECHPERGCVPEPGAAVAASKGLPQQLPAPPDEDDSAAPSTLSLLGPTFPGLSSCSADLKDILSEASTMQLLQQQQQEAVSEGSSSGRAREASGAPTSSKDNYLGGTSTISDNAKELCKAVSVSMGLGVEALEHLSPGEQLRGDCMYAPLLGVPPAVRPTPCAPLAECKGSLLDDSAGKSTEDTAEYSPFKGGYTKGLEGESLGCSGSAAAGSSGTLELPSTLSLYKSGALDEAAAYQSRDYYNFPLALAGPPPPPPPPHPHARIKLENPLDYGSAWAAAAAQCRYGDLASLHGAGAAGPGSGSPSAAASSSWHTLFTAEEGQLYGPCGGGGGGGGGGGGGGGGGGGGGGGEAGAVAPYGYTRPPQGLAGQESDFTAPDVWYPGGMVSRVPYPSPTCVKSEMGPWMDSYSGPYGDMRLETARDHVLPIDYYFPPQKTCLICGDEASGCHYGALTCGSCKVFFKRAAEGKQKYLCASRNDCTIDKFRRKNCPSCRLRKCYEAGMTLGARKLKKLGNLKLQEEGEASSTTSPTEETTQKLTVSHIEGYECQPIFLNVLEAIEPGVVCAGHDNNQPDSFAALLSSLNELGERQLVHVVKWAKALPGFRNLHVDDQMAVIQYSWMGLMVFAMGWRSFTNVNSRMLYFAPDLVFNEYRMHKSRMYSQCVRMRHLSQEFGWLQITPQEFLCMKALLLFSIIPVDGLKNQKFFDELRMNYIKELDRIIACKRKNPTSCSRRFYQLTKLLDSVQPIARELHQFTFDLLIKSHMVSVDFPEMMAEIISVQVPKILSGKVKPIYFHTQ
human Dopamine Transporter (DAT), SLC6A3 (gene 6531), sequence (Q01959 whole entry, looked up): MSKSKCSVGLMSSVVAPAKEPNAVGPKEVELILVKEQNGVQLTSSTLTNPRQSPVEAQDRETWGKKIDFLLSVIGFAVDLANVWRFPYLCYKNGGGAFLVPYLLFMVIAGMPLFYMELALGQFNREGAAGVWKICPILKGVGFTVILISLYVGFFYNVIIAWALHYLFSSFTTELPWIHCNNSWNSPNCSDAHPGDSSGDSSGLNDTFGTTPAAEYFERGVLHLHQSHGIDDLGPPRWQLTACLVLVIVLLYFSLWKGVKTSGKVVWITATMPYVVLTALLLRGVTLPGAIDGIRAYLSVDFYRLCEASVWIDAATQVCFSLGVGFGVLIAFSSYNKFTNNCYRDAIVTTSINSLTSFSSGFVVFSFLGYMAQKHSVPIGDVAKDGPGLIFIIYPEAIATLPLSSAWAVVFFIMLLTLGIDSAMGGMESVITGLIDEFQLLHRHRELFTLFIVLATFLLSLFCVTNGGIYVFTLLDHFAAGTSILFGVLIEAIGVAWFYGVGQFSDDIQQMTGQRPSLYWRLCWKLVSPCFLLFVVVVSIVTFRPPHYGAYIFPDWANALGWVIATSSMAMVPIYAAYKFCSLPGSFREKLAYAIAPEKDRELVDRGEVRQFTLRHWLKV
Retinoic acid receptor alpha (Homo sapiens), sequence (P10276 whole entry, looked up): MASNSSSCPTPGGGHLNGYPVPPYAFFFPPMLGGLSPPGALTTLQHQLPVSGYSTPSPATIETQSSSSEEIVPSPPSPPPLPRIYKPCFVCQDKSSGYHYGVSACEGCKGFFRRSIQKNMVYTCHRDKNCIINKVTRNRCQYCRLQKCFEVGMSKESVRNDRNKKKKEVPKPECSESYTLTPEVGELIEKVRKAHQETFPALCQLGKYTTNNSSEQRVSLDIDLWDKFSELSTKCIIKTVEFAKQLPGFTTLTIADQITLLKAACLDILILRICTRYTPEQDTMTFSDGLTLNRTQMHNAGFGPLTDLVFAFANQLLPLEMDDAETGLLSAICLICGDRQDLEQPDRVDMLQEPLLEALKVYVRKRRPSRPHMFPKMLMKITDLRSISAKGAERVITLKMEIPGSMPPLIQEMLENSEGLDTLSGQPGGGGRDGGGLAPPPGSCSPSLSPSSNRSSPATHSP

Turning to `COc1cc(O)c(C(=O)c2ccccc2)cc1S(=O)(=O)O`, the compound was classed as inactive in [1], in test [2], in test [3], in [4], in test [5] and in test [6]. Besides, the compound was called inactive in test [7].
For `O=C(OCCc1ccccc1)c1ccccc1`, the call in [1] and in test [2] was inactive.
As for `O=C(Oc1ccccc1)c1ccccc1O`, the outcome in test [1] and in test [2] was inactive.
For the compound `CCCCCC(=O)OCC`, the result in [1], in [2], in test [3], in [6] and in test [7] was inactive.
Take `CCOC(=O)C1=NN(c2ccc(Cl)cc2Cl)C(C)(C(=O)OCC)C1` (configuration not stated): in test [8], the AC50 is 15.8 µM (active).
With `CCOC(=O)/C=C\C(=O)OCC`, the compound was called inactive in [9].
For `CC(C)C(=O)OCCOc1ccccc1`, the AC50 in test [10] was 19.6 µM (active).
`CCc1cccc(CC)c1`: the compound was classed as inactive in test [9].
In the case of `CCCCCCCO`, the compound was classed as inactive in test [1], in [2], in [3], in test [6] and in test [7]. In addition, the AC50 in test [10] is 13.2 µM (active).
For the compound `CC(C)[N+](C)(CCOC(=O)C1c2ccccc2Oc2ccccc21)C(C)C`, the compound was called inactive in test [9]. In test [11], the AC50 was 2.4 µM (active).
On to `O=C(Oc1ccccc1)c1ccccc1C(=O)Oc1ccccc1`, for which the AC50 was 3.31 µM (active) in test [8] and 0.758 µM (active) in test [10].
For `CCCCC(CC)COC(=O)/C=C/c1ccc(OC)cc1` (configuration not stated), the call in test [1], in test [2] and in test [5] was inactive. Also, the AC50 in test [4] is 50 µM (active).
For the compound `CCCC=C(C=O)CC`, the outcome in test [1], in test [2], in test [6] and in [7] was inactive.
Consider `C=CCOC(=O)c1ccc(C(=O)OCC=C)c(C(=O)OCC=C)c1`, for which the outcome in test [1], in test [2], in test [3], in test [6] and in test [7] was inactive.
For the compound `CCCCCCO`, the compound was classed as inactive in test [1], in test [2] and in test [12].
Regarding `CCCCC(=O)O`, the result in [1], in test [2], in test [3], in test [6] and in test [9] was inactive. The AC50 in [9] is 8.11 µM (active).
`Cc1ccc([N+](=O)[O-])cc1N`: the compound was called inactive in [1], in [2], in test [3], in test [6], in test [13] and in test [14].
For `O=C(O)C1CCC(C(=O)O)CC1` (configuration not stated), the call in test [1], in [2], in [6] and in test [7] was inactive.
Consider `CCCCNS(=O)(=O)c1ccc(C)cc1`, for which the result in [1], in test [2], in test [12] and in test [15] was inactive.
With `Nc1ccc(C(=O)O)cc1`, the outcome in test [1], in test [2], in [3], in test [6], in [7] and in test [16] was inactive.
`CCCCCCCCCCCCCc1ccccc1`: the compound was called inactive in test [8].
Turning to `CCN1CN(CC)CN(CC)C1`, the compound was classed as inactive in test [1], in [2], in test [6] and in test [7].

The values above are taken from PubChem BioAssay (EPA / NIEHS).
